ABHD5-PLIN5 inh = ABHD5-PLIN5 interaction inhibitors, primary screen, cell lysate, split luciferase complementation, luminescence. Perilipin-5 (Homo sapiens) + 1-acylglycerol-3-phosphate O-acyltransferase ABHD5 (Homo …. Split G. princeps luciferase complementation, 4 h. inhibition, % at 4 µM. hit rate 0.78% among 360,000. AID 602281, 2012;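 active = inhibition above the mean inhibition across every tested compound plus 3 SD, cut at about 22% in these data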;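 also: 0% = DMSO only wells and the 100% control is not disclosed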
KKLEB cytotox = cytotoxicity in KKLEB CF airway cells, primary screen, cytotoxicity control for CF NF-kB inhibitor project, cell-based, uHTS, fluorescence assay plates. KKLEB CF airway cells viability, ATPlite luminescence, overnight; stronger effect = lower value; cells stimulated with P. aeruginosa culture filtrate. activity change (cytotoxicity), % at 5 µM. hit rate 0.36% among 360,000. AID 602141, 2011;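 active = corrected activity change at or below -50% at 5 µM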
CF NFkB block = inhibitors of PAF-induced NF-kB signaling, primary screen, cell-based, GFP fluorescence, uHTS; KKLEB NF-kB-GFP reporter, GFP fluorescence overnight; inhibition, % at 5 µM; hit rate 0.86% among 360,000;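 active = at least 50% inhibition at 5 µM, scaled per plate between neutral and stimulator controls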;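 also: PAF is a Pseudomonas aeruginosa culture filtrate used as stimulus; plate controls were PAF-stimulated DMSO wells for no effect and unstimulated DMSO wells for full effect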
Peg3 promoter = Peg3 promoter-driven luciferase inhibitors, primary screen, cell-based, HeLa, luciferase luminescence; HeLa PEG-Prom luciferase reporter, overnight; inhibition, % at 20 µM; hit rate 1.7% among 360,000;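 active = inhibition of at least 50% at 20 µM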
HIF-2a block = HIF-2a reporter inhibitors, primary screen, luminescence, 786-0 RCC cells. hit rate 0.72% among 360,000. inhibition, % at 18.8 µM. 786-0 RCC cells HIF-2a reporter, luciferase luminescence, overnight;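 active = inhibition of the luminescence signal of 40% or more relative to plate controls, in a single-dose primary screen at 18.75 µM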
Mdm2 MdmX PPI = inhibitors of human Mdm2-MdmX association, primary screen, cell-based, luminescence, split luciferase, SaOS-2, uHTS; Protein Mdm4 (Homo sapiens) + E3 ubiquitin-protein ligase Mdm2 (Homo sapiens), …; SaOS-2 split-luciferase Mdm2/MdmX complementation; inhibition, % at 8 µM; hit rate 3% among 330,000; AID 485346, 2010;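 active = inhibition of at least 50% at 8 µM in the primary screen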
Mdm2-MdmX conf = Mdm2-MdmX complex disruptors, retested hits, confirmation, luminescence, single concentration; Mdm2-MdmX binding, luminescent assay; hit rate 55% among 10,000; inhibition, % at 8 µM; AID 489028, 2010; shares compounds with Mdm2 MdmX PPI; in the data active = inhibition above about 40%
Full FLuc ctr = full-length luciferase signal inhibition, confirmation, counter-screen for Mdm2/MdmX interaction inhibitor project, cell-based, single concentration, SaOS-2. inhibition, % at 8 µM. SaOS-2 full-length luciferase counterscreen, luminescence. hit rate 77% among 6,200. shares compounds with Mdm2 MdmX PPI;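 active = mean inhibition at 8 µM reaching about 37%, which flags the compound as non-specific, limit read from the data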;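 also: p53-null SaOS-2 cells with luciferase driven by a doxycycline-inducible promoter; compound on cells about two nights before reading with doxycycline added after day one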
Starred values were filed as active, the others as inactive; . = not tested or not shown. Compounds with a hit are over-represented: about 4.6% of the library has one in this group of screens.

SMILES	ABHD5-PLIN5 inh	KKLEB cytotox	CF NFkB block	Peg3 promoter	HIF-2a block	Mdm2 MdmX PPI	Mdm2-MdmX conf	Full FLuc ctr
CC(=O)Nc1nc2cc([N+](=O)[O-])ccc2s1	-4	2	-11	-27	-42	-18	.	.
Cc1ccn2c(Nc3ccc4c(c3)OCO4)c(-c3ccccn3)nc2c1	-10	-23	2	-17	-120	79*	69*	37*
Cc1ccccc1OCC(=O)Nc1ccccc1N1CCOCC1	-5	-5	8	27	21	50*	8	.
COC(=O)CSc1ncnc2scc(-c3ccccc3)c12	-1	-24	35	14	17	23	.	.
CC(C)C[C@H](NC(=O)c1[nH]cnc1C(=O)N[C@@H](C)C(=O)OC(C)(C)C)C(=O)OC(C)(C)C	-6	-10	-15	15	13	63*	12	.
Cc1ccc2c(c1)C1CN(C)CCC1N2Sc1ccccc1[N+](=O)[O-] (configuration not stated)	12	-9	16	24	0	61*	40*	62*
O=C(CCl)NCc1c(Cl)cccc1-n1cccc1	-4	-8	-7	11	10	56*	41*	36
CCc1ccccc1NC(=S)N=Nc1c(O)n(C)c2ccc(S(=O)(=O)N3CCOCC3)cc12	1	2	-10	20	23	52*	60*	53*
CCCCOc1ccc(-c2c(C#N)c(N)nc(SCC(N)=O)c2C#N)cc1	2	-7	14	41	8	55*	20	.
Cc1ccc(-c2nn(-c3ccccc3)cc2/C=C/C(=O)Nc2nccs2)cc1	-4	-6	-12	30	-5	72*	43*	37*
Cc1cc(C(=O)N/N=C/c2ccc(Cl)c([N+](=O)[O-])c2)c(C)n1-c1ccc(F)cc1	-7	1	1	105*	61*	96*	83*	45*
COc1ccc(C(=O)c2coc3c2C(=O)C(=O)c2ccccc2-3)cc1	11	11	44	-154	-30	-3	.	.
O=C(Nc1cc(=O)[nH]c(=O)[nH]1)c1cccc(C(F)(F)F)c1	0	-7	-17	2	9	8	.	.
O=C(/C=C/c1ccc(Cl)cc1Cl)c1nc2ccccc2[nH]1	18	-12	3	-6	13	-10	.	.
COc1ccc(-c2nc(-c3ccc4c(c3)OCO4)[nH]c2-c2ccc(OC)cc2)cc1	1	1	-22	20	-1	67*	25	.
CCn1c(=O)cc(SCC(=O)NCc2ccc(C)cc2)c2ccccc21	2	-12	-8	2	3	32	.	.
COc1ccc(N2C(=O)c3ccccc3NC(=O)C2C(=O)NCc2ccco2)cc1 (configuration not stated)	6	.	.	.	-16	.	.	.
O=C(NC(=S)Nc1nc2c(s1)CCCC2)c1ccc(C(=O)c2ccccc2)cc1	7	-4	-3	-38	-50	4	.	.
CC(C)(C)OC(=O)N1CCC(NC(=O)c2[nH]cnc2C(=O)Nc2ccon2)CC1	-31	-6	10	26	16	23	.	.
CC(C)=CCC/C(C)=C/CC(C)(C)CNCCN1CCNCC1	.	.	.	.	.	88*	30	.
Cc1nn(-c2ccccn2)c(C)c1Oc1ccccc1O	-4	0	8	-12	4	11	.	.
Cc1oc2c(cc(NS(=O)(=O)c3ccc(F)cc3)c3ccccc32)c1C(=O)O	-6	15	-14	14	-1	-14	.	.
Cc1ccc(-n2nc(-c3ccco3)cc2C(=O)O)cc1	16	-10	5	4	1	0	.	.
CCN1CCCC1CNC(=O)c1ccc2c(c1)NC(=O)/C(=C\c1ccccc1Cl)S2 (configuration not stated)	2	-3	10	24	-26	.	.	.
Cc1ccc(C(=O)c2cc([N+](=O)[O-])ccc2N2CCCCC2)cc1	-7	-37	45	11	29	53*	65*	96*
SMILES	ABHD5-PLIN5 inh	KKLEB cytotox	CF NFkB block	Peg3 promoter	HIF-2a block	Mdm2 MdmX PPI	Mdm2-MdmX conf	Full FLuc ctr
CCOc1ccc(NC(=O)CN(C)C(=O)Cc2ccc3c(c2)OCCO3)cc1OCC	-1	4	15	6	9	.	.	.
CN1CCN(c2ccc([N+](=O)[O-])cc2/C=N/NC(=O)c2cccc([N+](=O)[O-])c2)CC1	.	.	.	.	.	51*	-4	.
CC(=O)c1sc(Nc2nc3ccc(F)cc3s2)nc1C	0	-6	-2	-267	-207	-89	.	.
O=C(/C=C/c1ccc(F)cc1)NCCCn1ccnc1	-5	-4	3	14	9	-5	.	.
Cc1cccc(NC(=O)CCc2ccc(N3C(N)=NC(N)=NC3(C)C)cc2)c1	11	-18	23	9	20	.	.	.
COc1cccc(/C=C/C(=O)Nc2cccc(C(C)=O)c2)c1OC	0	-8	-35	-204	-295	-20	.	.
CC(C)[C@H](NC(=O)c1ccco1)C(=O)N(C)Cc1c(F)cccc1Cl	-4	5	10	-2	6	13	.	.
COCCNC(=O)C(c1ccc(F)cc1)N(C(=O)CCC(=O)Nc1ccccn1)c1ccc(C)cc1 (configuration not stated)	2	-5	-4	0	6	-7	.	.
CN(C)S(=O)(=O)c1cccc(COC(=O)CNC(=O)c2ccc(Br)o2)c1	10	9	5	-11	-11	1	.	.
O=C(c1cc(-c2ccc(Br)cc2)nc2ccccc12)N1CCN(c2ccccc2O)CC1	-6	-3	16	-13	-50	56*	30	.
Cc1sc(NC(=O)c2ccco2)nc1-c1ccc2c(c1)CC(C)N2C(=O)C1CC1 (configuration not stated)	-1	7	6	55*	-187	85*	55*	53*
Cc1[nH]c(N=Nc2ccccc2)nc1N=Nc1ccccc1	9	-3	8	19	-157	77*	84*	24
